# Measured values taken from the supplement of paper PMC11732987, “Enantioselective OTUD7B fragment discovery through chemoproteomics screening and high-throughput optimisation” (Communications Chemistry, 2025).
# Values without a mark were called inactive.
# Columns and labels:
# Test in all cases: log2 ratio of Biotin-Ahx-Ub-VS probe labelling (fragment/DMSO); higher = less target engagement (more negative = stronger competition), active = hit call of the paper (q ≤ 0.05, log2 ratio ≤ -1)
# Conditions in all cases: compound concentration: 200 uM; treatment time: 3 h
# USP19 = target: T1, USP19 (UniProt O94966)
# T1 sequence (whole entry): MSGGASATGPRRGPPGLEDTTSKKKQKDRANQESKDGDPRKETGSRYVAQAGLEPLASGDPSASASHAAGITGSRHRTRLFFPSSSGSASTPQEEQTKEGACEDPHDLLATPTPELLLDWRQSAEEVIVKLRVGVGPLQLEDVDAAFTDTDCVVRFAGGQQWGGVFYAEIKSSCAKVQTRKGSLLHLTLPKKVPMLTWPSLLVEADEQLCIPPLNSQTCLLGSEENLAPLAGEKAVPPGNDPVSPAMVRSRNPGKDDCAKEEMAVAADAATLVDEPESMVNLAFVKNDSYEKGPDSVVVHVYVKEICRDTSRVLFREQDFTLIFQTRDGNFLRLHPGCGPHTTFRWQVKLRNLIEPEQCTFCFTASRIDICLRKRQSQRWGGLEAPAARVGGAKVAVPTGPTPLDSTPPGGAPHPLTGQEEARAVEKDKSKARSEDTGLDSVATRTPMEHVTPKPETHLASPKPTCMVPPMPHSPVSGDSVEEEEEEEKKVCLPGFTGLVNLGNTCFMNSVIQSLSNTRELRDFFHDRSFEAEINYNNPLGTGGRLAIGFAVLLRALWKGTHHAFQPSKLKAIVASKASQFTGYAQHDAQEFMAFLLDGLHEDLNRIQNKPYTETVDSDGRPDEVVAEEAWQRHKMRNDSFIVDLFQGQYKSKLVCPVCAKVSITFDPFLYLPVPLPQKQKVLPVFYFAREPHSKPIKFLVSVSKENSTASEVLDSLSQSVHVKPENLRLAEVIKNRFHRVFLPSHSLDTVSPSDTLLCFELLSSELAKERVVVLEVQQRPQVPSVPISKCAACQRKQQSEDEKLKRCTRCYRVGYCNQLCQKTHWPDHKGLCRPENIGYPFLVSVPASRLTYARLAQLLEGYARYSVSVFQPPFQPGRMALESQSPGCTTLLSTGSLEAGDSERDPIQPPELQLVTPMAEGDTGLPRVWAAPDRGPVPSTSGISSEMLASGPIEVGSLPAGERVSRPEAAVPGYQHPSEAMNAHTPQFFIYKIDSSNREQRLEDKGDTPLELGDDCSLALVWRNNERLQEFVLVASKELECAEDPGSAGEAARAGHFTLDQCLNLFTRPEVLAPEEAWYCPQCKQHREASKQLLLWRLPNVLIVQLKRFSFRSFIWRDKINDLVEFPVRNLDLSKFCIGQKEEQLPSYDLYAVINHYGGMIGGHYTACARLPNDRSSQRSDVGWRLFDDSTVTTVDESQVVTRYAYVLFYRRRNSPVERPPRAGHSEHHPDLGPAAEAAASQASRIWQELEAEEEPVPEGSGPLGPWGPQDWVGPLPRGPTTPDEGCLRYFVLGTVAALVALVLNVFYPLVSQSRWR
# In short: (§1)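 HEK293T lysate in Tris/CHAPS/IGEPAL buffer with protease inhibitors (495 µg per sample) was given fragment at 200 µM or vehicle for 3 h, in triplicate. It then received Biotin-Ahx-Ub-VS at 0.5 µM final for 1 h. Labelled DUBs were NeutrAvidin-enriched, digested with LysC and trypsin, and run by diaPASEF LC-MS/MS. Values are average log2 fragment/vehicle ratios by unpaired t-test on global-median-normalised Spectronaut quantities of proteins with ≥2 unique peptides.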
# USP22 = target: T2, USP22 (UniProt Q9UPT9)
# T2 sequence (whole entry): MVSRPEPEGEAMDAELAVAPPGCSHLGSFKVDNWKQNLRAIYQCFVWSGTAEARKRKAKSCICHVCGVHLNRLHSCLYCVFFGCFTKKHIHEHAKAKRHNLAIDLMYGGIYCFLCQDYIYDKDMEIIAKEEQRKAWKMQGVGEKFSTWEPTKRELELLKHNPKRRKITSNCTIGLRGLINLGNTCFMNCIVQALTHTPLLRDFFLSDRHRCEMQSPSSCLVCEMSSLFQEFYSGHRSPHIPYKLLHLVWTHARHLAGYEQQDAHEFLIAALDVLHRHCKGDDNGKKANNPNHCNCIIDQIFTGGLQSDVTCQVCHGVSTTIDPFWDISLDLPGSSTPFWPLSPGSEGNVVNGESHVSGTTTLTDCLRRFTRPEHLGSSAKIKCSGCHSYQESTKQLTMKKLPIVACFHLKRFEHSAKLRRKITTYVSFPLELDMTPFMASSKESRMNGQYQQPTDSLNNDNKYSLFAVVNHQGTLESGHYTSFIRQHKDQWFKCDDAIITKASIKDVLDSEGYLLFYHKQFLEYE
# In short: as §1
# USP24 = USP24 (UniProt Q9UPU5)
# In short: as §1
# USP25 = target: T3, USP25 (UniProt Q9UHP3)
# T3 sequence (whole entry): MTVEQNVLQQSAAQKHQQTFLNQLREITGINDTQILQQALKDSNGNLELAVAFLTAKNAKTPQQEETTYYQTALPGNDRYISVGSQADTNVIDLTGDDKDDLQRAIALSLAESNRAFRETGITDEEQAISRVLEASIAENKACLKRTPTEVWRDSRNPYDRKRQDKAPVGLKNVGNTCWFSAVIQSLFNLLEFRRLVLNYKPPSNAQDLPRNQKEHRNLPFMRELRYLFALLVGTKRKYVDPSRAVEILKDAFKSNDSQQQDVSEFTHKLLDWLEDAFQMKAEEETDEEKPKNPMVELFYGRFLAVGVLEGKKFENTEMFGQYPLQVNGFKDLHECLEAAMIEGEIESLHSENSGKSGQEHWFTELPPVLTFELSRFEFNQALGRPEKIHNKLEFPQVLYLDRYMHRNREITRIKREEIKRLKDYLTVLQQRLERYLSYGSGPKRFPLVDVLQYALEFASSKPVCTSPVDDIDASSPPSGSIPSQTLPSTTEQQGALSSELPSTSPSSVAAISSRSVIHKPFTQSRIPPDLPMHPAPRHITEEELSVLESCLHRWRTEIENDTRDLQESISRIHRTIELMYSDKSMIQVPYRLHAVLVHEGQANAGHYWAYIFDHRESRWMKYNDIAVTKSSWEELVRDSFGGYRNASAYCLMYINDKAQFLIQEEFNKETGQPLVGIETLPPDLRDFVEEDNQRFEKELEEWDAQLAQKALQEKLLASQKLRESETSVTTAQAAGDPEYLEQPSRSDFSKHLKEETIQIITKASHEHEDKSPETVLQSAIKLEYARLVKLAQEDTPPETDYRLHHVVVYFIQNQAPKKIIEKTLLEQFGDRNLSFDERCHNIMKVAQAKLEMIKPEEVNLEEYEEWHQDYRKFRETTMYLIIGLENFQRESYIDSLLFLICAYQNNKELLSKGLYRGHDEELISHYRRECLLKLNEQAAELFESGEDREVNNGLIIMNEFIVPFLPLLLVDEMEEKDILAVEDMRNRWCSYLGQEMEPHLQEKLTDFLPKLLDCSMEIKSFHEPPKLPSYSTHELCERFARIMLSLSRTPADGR
# In short: as §1
# USP28 = target: T4, USP28 (UniProt Q96RU2)
# T4 sequence (whole entry): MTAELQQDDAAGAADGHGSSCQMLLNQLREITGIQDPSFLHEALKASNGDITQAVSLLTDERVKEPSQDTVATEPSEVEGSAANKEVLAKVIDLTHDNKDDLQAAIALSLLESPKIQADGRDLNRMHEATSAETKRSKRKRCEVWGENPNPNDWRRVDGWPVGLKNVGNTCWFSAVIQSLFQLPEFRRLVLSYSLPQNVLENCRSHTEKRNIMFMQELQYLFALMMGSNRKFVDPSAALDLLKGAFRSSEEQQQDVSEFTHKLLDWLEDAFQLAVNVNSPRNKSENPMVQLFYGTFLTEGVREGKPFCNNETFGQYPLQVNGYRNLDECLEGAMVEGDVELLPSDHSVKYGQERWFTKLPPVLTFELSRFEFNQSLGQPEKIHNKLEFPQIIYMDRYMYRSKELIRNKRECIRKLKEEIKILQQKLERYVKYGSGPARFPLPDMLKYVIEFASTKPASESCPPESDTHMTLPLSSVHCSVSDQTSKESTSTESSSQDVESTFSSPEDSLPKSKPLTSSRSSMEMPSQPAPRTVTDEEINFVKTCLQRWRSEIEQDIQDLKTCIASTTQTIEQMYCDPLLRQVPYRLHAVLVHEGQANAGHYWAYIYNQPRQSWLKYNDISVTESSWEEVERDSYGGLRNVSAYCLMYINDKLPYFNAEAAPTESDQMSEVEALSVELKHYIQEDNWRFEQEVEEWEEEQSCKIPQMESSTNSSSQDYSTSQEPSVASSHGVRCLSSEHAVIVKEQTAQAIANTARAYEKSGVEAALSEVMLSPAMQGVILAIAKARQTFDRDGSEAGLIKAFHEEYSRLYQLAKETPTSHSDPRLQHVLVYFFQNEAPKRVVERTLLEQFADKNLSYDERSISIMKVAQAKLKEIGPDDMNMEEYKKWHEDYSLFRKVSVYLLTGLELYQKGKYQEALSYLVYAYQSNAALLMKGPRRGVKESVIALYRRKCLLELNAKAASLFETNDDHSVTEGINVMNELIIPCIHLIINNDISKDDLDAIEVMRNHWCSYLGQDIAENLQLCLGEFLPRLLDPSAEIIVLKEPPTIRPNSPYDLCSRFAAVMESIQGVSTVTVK
# In short: as §1
# USP24, sequence (Q9UPU5 whole entry): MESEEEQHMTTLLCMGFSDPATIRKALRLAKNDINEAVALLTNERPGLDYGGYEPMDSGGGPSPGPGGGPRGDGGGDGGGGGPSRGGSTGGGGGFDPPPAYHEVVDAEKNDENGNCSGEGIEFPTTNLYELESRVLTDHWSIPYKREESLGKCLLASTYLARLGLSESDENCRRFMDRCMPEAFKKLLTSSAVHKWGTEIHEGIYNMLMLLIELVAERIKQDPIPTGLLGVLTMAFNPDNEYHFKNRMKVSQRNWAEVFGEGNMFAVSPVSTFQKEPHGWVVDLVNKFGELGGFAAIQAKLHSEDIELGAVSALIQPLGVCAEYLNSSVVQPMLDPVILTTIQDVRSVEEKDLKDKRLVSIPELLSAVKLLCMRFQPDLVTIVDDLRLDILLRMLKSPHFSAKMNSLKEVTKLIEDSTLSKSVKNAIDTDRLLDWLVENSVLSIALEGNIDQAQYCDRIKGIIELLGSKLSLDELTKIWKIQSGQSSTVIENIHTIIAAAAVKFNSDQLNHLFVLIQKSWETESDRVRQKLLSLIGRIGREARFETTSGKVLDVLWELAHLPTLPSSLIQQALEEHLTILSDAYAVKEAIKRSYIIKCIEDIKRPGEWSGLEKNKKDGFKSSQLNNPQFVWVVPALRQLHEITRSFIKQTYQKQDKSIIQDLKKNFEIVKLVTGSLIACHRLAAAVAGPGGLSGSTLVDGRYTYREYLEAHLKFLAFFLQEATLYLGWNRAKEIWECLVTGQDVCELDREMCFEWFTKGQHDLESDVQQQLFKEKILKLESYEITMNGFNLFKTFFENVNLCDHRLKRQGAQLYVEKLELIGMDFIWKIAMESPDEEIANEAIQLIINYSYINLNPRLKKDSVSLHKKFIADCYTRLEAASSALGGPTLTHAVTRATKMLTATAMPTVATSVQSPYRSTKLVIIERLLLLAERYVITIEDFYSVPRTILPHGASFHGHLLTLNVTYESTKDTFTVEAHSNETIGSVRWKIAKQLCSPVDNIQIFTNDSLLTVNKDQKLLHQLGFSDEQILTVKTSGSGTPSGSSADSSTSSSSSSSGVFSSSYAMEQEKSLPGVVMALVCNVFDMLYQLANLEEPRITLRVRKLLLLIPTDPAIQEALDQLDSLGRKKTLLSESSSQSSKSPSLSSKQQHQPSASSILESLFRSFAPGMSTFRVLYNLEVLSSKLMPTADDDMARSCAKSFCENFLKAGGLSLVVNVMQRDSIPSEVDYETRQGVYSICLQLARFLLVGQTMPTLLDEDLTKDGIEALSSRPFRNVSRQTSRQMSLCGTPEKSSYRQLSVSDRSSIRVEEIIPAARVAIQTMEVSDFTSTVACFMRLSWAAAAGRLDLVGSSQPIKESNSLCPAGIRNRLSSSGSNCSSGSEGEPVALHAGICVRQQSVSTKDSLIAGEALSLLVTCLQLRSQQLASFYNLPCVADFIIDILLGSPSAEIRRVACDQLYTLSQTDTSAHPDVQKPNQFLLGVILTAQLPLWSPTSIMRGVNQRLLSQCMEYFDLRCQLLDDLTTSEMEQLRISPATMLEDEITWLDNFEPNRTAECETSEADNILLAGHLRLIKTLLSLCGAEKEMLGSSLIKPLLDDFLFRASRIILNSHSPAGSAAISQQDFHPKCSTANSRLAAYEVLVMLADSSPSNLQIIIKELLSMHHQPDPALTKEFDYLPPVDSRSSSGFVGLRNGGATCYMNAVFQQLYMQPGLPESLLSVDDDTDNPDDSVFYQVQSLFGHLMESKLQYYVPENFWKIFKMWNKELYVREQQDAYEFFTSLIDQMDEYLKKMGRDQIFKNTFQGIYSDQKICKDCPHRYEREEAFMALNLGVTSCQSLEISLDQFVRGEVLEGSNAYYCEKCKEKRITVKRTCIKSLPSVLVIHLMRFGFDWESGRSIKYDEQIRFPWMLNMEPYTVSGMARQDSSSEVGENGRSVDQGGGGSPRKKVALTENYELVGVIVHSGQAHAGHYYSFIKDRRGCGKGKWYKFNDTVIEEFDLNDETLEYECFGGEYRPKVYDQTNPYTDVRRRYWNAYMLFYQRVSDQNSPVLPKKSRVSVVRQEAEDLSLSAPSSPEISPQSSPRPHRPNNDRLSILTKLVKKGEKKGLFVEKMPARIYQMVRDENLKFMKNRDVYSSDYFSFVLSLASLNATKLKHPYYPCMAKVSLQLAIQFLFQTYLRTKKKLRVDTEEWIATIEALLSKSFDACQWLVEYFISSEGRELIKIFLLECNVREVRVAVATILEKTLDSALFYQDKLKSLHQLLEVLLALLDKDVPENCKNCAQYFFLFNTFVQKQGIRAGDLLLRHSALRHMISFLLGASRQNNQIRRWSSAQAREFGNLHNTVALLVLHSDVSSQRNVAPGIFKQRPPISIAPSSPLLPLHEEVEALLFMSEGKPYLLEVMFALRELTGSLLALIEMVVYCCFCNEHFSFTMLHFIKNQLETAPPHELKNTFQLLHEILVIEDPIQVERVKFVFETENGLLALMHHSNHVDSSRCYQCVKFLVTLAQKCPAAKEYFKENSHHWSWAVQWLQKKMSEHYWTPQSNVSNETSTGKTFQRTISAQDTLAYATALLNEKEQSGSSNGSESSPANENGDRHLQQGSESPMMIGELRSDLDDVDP
compound,measurement,setting,value
Cc1cccc(NC(=O)CCl)c1C,log2 ratio of Biotin-Ahx-Ub-VS probe labelling,USP19,-0.393
same,log2 ratio of Biotin-Ahx-Ub-VS probe labelling,USP22,-0.267
same,log2 ratio of Biotin-Ahx-Ub-VS probe labelling,USP24,-0.573
same,log2 ratio of Biotin-Ahx-Ub-VS probe labelling,USP25,-1.06 (active)
same,log2 ratio of Biotin-Ahx-Ub-VS probe labelling,USP28,-1.32 (active)
